Test results taken from the supplement of paper PMC10646978.
± gives the standard deviation.

Experiments:
Conditions in all cases: modulator concentration 10 µM
[1] = system: RAW-Dual (murine macrophage reporter line); experiment: NF-kB reporter (SEAP) activity fold change vs agonist alone; higher = enhanced NF-kB activity
Method in brief: (§1)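 RAW-Dual murine macrophage reporter cells were plated at 50 000 per well in 384-well plates, pin-transferred compound to 10 μM final, and pre-incubated for 1 hour at 37 °C before a PRR agonist was added and the cells incubated overnight. NF-κB activity was read from supernatant SEAP with QUANTI-Blue at 620 nm absorbance, and IRF activity from Lucia luciferase with QUANTI-Luc by luminescence. Each signal was expressed as fold change by dividing by the mean agonist-only control on the same plate. Two replicate plates were averaged, with errors obtained by propagation.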

[2] = system: RAW-Dual (murine macrophage reporter line); experiment: IRF reporter (Lucia luciferase) activity fold change vs agonist alone; higher = enhanced IRF activity
Method in brief: as §1

[3] = system: RAW-Dual (murine macrophage reporter line); experiment: viability score (confluency relative to resting cells, overnight) (fraction); higher = more viable, active = viable (0.7 or more)
Method in brief: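 Overnight exposure to 10 μM final compound was carried out on RAW-Dual macrophages in 384-well plates. IncuCyte software generated two confluency masks over all wells imaged with IncuCyte. The viability score gives confluency in relation to resting cells. A compound met the cutoff if each mask exceeded 70% of resting cells.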

[4] = agonist: CpG ODN 1826 0.5 ug/mL

## COc1ccc(CC(C)N2CCN(c3cccc(C)c3C)CC2)cc1OC (stereo unspecified)
[1]; [4]
  NF-kB reporter: 0.765 ± 0.064
[1]; agonist: LPS 0.1 ug/mL
  NF-kB reporter: 0.974 ± 0.074
[1]; agonist: MPLA […]
  NF-kB reporter: 1.03 ± 0.08
[2]; agonist: 3'3'-cGAMP 10 ug/mL
  IRF reporter: 0.787 ± 0.056
[2]; agonist: LPS 0.1 ug/mL
  IRF reporter: 1.75 ± 0.22
[2]; agonist: MPLA […]
  IRF reporter: 1.16 ± 0.11
[3]
  viability score: 0.6 (inactive)

## CC(C)(C)c1ccc(C2=NC(=Cc3cccc4ccccc34)C(=O)O2)cc1
[1]; [4]
  NF-kB reporter: 0.986 ± 0.078
[1]; agonist: LPS 0.1 ug/mL
  NF-kB reporter: 1.05 ± 0.082
[1]; agonist: MPLA […]
  NF-kB reporter: 0.97 ± 0.034
[2]; agonist: 3'3'-cGAMP 10 ug/mL
  IRF reporter: 0.857 ± 0.11
[2]; agonist: LPS 0.1 ug/mL
  IRF reporter: 1.1 ± 0.11
[2]; agonist: MPLA […]
  IRF reporter: 1 ± 0.19
[3]
  viability score: 1 (active)

## Cc1ccc(-n2nc(C(C)(C)C)cc2NC(=O)NCc2cc(F)ccc2Oc2ccc3c(cnn3CCO)c2)cc1
[1]; [4]
  NF-kB reporter: 0.878 ± 0.046
[1]; agonist: LPS 0.1 ug/mL
  NF-kB reporter: 0.942 ± 0.15
[1]; agonist: MPLA […]
  NF-kB reporter: 0.964 ± 0.056
[2]; agonist: 3'3'-cGAMP 10 ug/mL
  IRF reporter: 1.06 ± 0.058
[2]; agonist: LPS 0.1 ug/mL
  IRF reporter: 1.19 ± 0.22
[2]; agonist: MPLA […]
  IRF reporter: 1.24 ± 0.44
[3]
  viability score: 1.01 (active)

## O=C(CSc1ccc2nc(-c3ccccc3)cn2n1)Nc1ccc(Br)cc1
[1]; [4]
  NF-kB reporter: 0.931 ± 0.2
[1]; agonist: LPS 0.1 ug/mL
  NF-kB reporter: 0.957 ± 0.077
[1]; agonist: MPLA […]
  NF-kB reporter: 0.995 ± 0.15
[2]; agonist: 3'3'-cGAMP 10 ug/mL
  IRF reporter: 0.624 ± 0.017
[2]; agonist: LPS 0.1 ug/mL
  IRF reporter: 1.21 ± 0.25
[2]; agonist: MPLA […]
  IRF reporter: 1.31 ± 0.23
[3]
  viability score: 0.988 (active)

## Cc1ccc(S(=O)(=O)n2nc(C)c(C)c2C)cc1C
[1]; [4]
  NF-kB reporter: 0.929 ± 0.047
[1]; agonist: LPS 0.1 ug/mL
  NF-kB reporter: 1.11 ± 0.11
[1]; agonist: MPLA […]
  NF-kB reporter: 1.05 ± 0.068
[2]; agonist: 3'3'-cGAMP 10 ug/mL
  IRF reporter: 1.07 ± 0.068
[2]; agonist: LPS 0.1 ug/mL
  IRF reporter: 1.2 ± 0.16
[2]; agonist: MPLA […]
  IRF reporter: 1.26 ± 0.34
[3]
  viability score: 1.01 (active)

## COc1ccc(N(CC(=O)N2CCc3ccccc3C2)S(C)(=O)=O)cc1Cl
[1]; [4]
  NF-kB reporter: 1.18 ± 0.12
[1]; agonist: LPS 0.1 ug/mL
  NF-kB reporter: 1.05 ± 0.077
[1]; agonist: MPLA […]
  NF-kB reporter: 0.987 ± 0.059
[2]; agonist: 3'3'-cGAMP 10 ug/mL
  IRF reporter: 1.06 ± 0.033
[2]; agonist: LPS 0.1 ug/mL
  IRF reporter: 1.52 ± 0.12
[2]; agonist: MPLA […]
  IRF reporter: 1.11 ± 0.13
[3]
  viability score: 1.01 (active)

## Nc1nc(Cl)nc2c1ncn2[C@H]1C[C@H](O)[C@@H](CO)O1
[1]; [4]
  NF-kB reporter: 1.91 ± 0.4
[1]; agonist: LPS 0.1 ug/mL
  NF-kB reporter: 1.39 ± 0.11
[1]; agonist: MPLA […]
  NF-kB reporter: 1.65 ± 0.12
[2]; agonist: 3'3'-cGAMP 10 ug/mL
  IRF reporter: 0.723 ± 0.055
[2]; agonist: LPS 0.1 ug/mL
  IRF reporter: 1.09 ± 0.096
[2]; agonist: MPLA […]
  IRF reporter: 1.08 ± 0.22
[3]
  viability score: 0.244 (inactive)

## Fc1ccc(Nc2nc(NN=Cc3ccccc3Cl)nc(N3CCCCC3)n2)cc1
[1]; [4]
  NF-kB reporter: 1.02 ± 0.17
[1]; agonist: LPS 0.1 ug/mL
  NF-kB reporter: 1.26 ± 0.13
[1]; agonist: MPLA […]
  NF-kB reporter: 1.4 ± 0.31
[2]; agonist: 3'3'-cGAMP 10 ug/mL
  IRF reporter: 0.992 ± 0.071
[2]; agonist: LPS 0.1 ug/mL
  IRF reporter: 1.1 ± 0.19
[2]; agonist: MPLA […]
  IRF reporter: 1.48 ± 0.24
[3]
  viability score: 0.961 (active)

## CSCCC(NC(C)=O)C(=O)N1CCc2nc3ccc(F)cn3c(=O)c2C1 (stereo unspecified)
[1]; [4]
  NF-kB reporter: 1.05 ± 0.097
[1]; agonist: LPS 0.1 ug/mL
  NF-kB reporter: 1.05 ± 0.088
[1]; agonist: MPLA […]
  NF-kB reporter: 0.906 ± 0.074
[2]; agonist: 3'3'-cGAMP 10 ug/mL
  IRF reporter: 0.97 ± 0.085
[2]; agonist: LPS 0.1 ug/mL
  IRF reporter: 1.24 ± 0.15
[2]; agonist: MPLA […]
  IRF reporter: 1.13 ± 0.12
[3]
  viability score: 1.01 (active)

## CN1CCN(C(=O)N2CCC3(CC2)CC3(F)F)CC1
[1]; [4]
  NF-kB reporter: 1.1 ± 0.07
[1]; agonist: LPS 0.1 ug/mL
  NF-kB reporter: 0.939 ± 0.12
[1]; agonist: MPLA […]
  NF-kB reporter: 0.974 ± 0.025
[2]; agonist: 3'3'-cGAMP 10 ug/mL
  IRF reporter: 0.894 ± 0.035
[2]; agonist: LPS 0.1 ug/mL
  IRF reporter: 0.914 ± 0.086
[2]; agonist: MPLA […]
  IRF reporter: 0.815 ± 0.086
[3]
  viability score: 0.996 (active)

## Cn1cc(-c2cc(CNC(=O)c3cncc(Br)c3)ccn2)cn1
[1]; [4]
  NF-kB reporter: 0.92 ± 0.041
[1]; agonist: LPS 0.1 ug/mL
  NF-kB reporter: 1.05 ± 0.1
[1]; agonist: MPLA […]
  NF-kB reporter: 1.15 ± 0.065
[2]; agonist: 3'3'-cGAMP 10 ug/mL
  IRF reporter: 0.872 ± 0.057
[2]; agonist: LPS 0.1 ug/mL
  IRF reporter: 1.1 ± 0.17
[2]; agonist: MPLA […]
  IRF reporter: 1.3 ± 0.41
[3]
  viability score: 0.943 (active)

## O=c1c(-c2ccccc2)coc2cc(O)ccc12
[1]; [4]
  NF-kB reporter: 1.2 ± 0.089
[1]; agonist: LPS 0.1 ug/mL
  NF-kB reporter: 1.09 ± 0.11
[1]; agonist: MPLA […]
  NF-kB reporter: 1.13 ± 0.049
[2]; agonist: 3'3'-cGAMP 10 ug/mL
  IRF reporter: 0.886 ± 0.051
[2]; agonist: LPS 0.1 ug/mL
  IRF reporter: 1 ± 0.11
[2]; agonist: MPLA […]
  IRF reporter: 0.973 ± 0.097
[3]
  viability score: 1 (active)

## Cc1cc(C)c(NC(=O)C2C3CCC4C(CCC32)C4(Cl)Cl)c(C)c1 (stereo unspecified)
[1]; [4]
  NF-kB reporter: 1.01 ± 0.11
[1]; agonist: LPS 0.1 ug/mL
  NF-kB reporter: 1.03 ± 0.079
[1]; agonist: MPLA […]
  NF-kB reporter: 1.02 ± 0.062
[2]; agonist: 3'3'-cGAMP 10 ug/mL
  IRF reporter: 1.03 ± 0.027
[2]; agonist: LPS 0.1 ug/mL
  IRF reporter: 1.61 ± 0.14
[2]; agonist: MPLA […]
  IRF reporter: 1.1 ± 0.11
[3]
  viability score: 1.01 (active)

## CC(C)Cn1c(=O)n(C)c(=O)c2[nH]cnc21
[1]; [4]
  NF-kB reporter: 1.41 ± 0.11
[1]; agonist: LPS 0.1 ug/mL
  NF-kB reporter: 1.01 ± 0.055
[1]; agonist: MPLA […]
  NF-kB reporter: 1.08 ± 0.026
[2]; agonist: 3'3'-cGAMP 10 ug/mL
  IRF reporter: 0.849 ± 0.049
[2]; agonist: LPS 0.1 ug/mL
  IRF reporter: 0.88 ± 0.12
[2]; agonist: MPLA […]
  IRF reporter: 0.884 ± 0.21
[3]
  viability score: 0.983 (active)

## COC(=O)N[C@H](C(=O)N1CCC[C@H]1c1ncc(-c2ccc(-c3ccc(-c4cnc([C@@H]5CCCN5C(=O)[C@@H](NC(=O)OC)C(C)C)[nH]4)cc3)cc2)[nH]1)C(C)C.Cl.Cl
[1]; [4]
  NF-kB reporter: 0.437 ± 0.029
[1]; agonist: LPS 0.1 ug/mL
  NF-kB reporter: 0.513 ± 0.032
[1]; agonist: MPLA […]
  NF-kB reporter: 0.759 ± 0.045
[2]; agonist: 3'3'-cGAMP 10 ug/mL
  IRF reporter: 1.27 ± 0.042
[2]; agonist: LPS 0.1 ug/mL
  IRF reporter: 1.85 ± 0.48
[2]; agonist: MPLA […]
  IRF reporter: 1.99 ± 0.46
[3]
  viability score: 0.204 (inactive)

## CC(NC(=O)c1nc2ccccc2[nH]1)c1ccc(Br)cc1 (stereo unspecified)
[1]; [4]
  NF-kB reporter: 1.07 ± 0.11
[1]; agonist: LPS 0.1 ug/mL
  NF-kB reporter: 0.938 ± 0.061
[1]; agonist: MPLA […]
  NF-kB reporter: 0.985 ± 0.047
[2]; agonist: 3'3'-cGAMP 10 ug/mL
  IRF reporter: 1 ± 0.14
[2]; agonist: LPS 0.1 ug/mL
  IRF reporter: 1 ± 0.073
[2]; agonist: MPLA […]
  IRF reporter: 1.13 ± 0.19
[3]
  viability score: 1 (active)

## COc1ccc(N(CC(=O)NCCSCc2ccccc2)S(C)(=O)=O)cc1Cl
[1]; [4]
  NF-kB reporter: 0.873 ± 0.15
[1]; agonist: LPS 0.1 ug/mL
  NF-kB reporter: 1.06 ± 0.071
[1]; agonist: MPLA […]
  NF-kB reporter: 0.893 ± 0.068
[2]; agonist: 3'3'-cGAMP 10 ug/mL
  IRF reporter: 0.864 ± 0.12
[2]; agonist: LPS 0.1 ug/mL
  IRF reporter: 1.08 ± 0.1
[2]; agonist: MPLA […]
  IRF reporter: 0.85 ± 0.18
[3]
  viability score: 1.01 (active)

## CNCC[C@@H](Oc1cccc2ccccc12)c1cccs1 [Prestw-1708]
[1]; [4]
  NF-kB reporter: 0.661 ± 0.054
[1]; agonist: LPS 0.1 ug/mL
  NF-kB reporter: 0.98 ± 0.073
[1]; agonist: MPLA […]
  NF-kB reporter: 1.18 ± 0.19
[2]; agonist: 3'3'-cGAMP 10 ug/mL
  IRF reporter: 1.19 ± 0.076
[2]; agonist: LPS 0.1 ug/mL
  IRF reporter: 1.11 ± 0.16
[2]; agonist: MPLA […]
  IRF reporter: 1.16 ± 0.28
[3]
  viability score: 0.384 (inactive)
